PubChem BioAssay
Several values for one entry are separate records, joined by “and”; a condition that tells them apart may be missing. Equal entries are not always repeated. Activity calls are given as the source filed them. Rule as the data show it: active = inhibition above about 80%; inactive = the rest.

Assay: growth inhibition, single agents and combos, LFS_MB_2R, cell-based, cisplatin combos, synergistic combos for chromothripsis tumors (AID 1671457);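 also: cells exposed to compound for four days before readout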
Conditions: LFS_MB_2R medulloblastoma cells, at 0.5 µM, stronger effect = higher value

| SMILES | inhibition |
| --- | --- |
| Cc1c(N)nc(C(CC(N)=O)NCC(N)C(N)=O)nc1C(=O)NC(C(=O)NC(C)C(O)C(C)C(=O)NC(C(=O)NCCc1nc(-c2nc(C(=O)NCCC[S+](C)C)cs2)cs1)C(C)O)C(O[C@@H]1O[C@@H](CO)[C@@H](O)[C@H](O)[C@@H]1O[C@H]1O[C@H](CO)[C@@H](O)[C@H](OC(N)=O)[C@@H]1O)c1cnc[nH]1 (stereo partly specified) | -1.61% (inactive) and -19.6% (inactive) |
| O=c1[nH]c(=O)n(C2OC(CO)C(O)C2O)cc1F (stereo unspecified) | -12.7% (inactive) |
| O=P(O)(NCCCl)NCCCl | -16.7% (inactive) |
| CC1(C)C(C(=O)Nc2ccc(S(=O)(=O)c3ccc(NC(=O)C4C(C)(C)C4(C)C)cc3)cc2)C1(C)C | -14.5% (inactive) |
| CCC1(O)C(=O)OCc2c1cc1n(c2=O)Cc2cc3ccccc3nc2-1 (stereo unspecified) | 7.34% (inactive) and -4.41% (inactive) |
| NC(Cc1ccc(N(CCCl)CCCl)cc1)C(=O)O (stereo unspecified) | -18.9% (inactive) |
| COc1cc([C@@H]2c3cc4c(cc3[C@H](O)[C@H]3COC(=O)[C@H]23)OCO4)cc(OC)c1O | 13.5% (inactive) and -0.16% (inactive) |
| COc1cc(C2c3cc4c(cc3C(O)C3COC(=O)C23)OCO4)cc(OC)c1OC (stereo unspecified) | 33.5% (inactive) |

Same assay, conditions: LFS_MB_2R medulloblastoma cells, measured here: combination with cisplatin, at 0.5 µM, stronger effect = higher value

| SMILES | inhibition |
| --- | --- |
| Cc1c(N)nc(C(CC(N)=O)NCC(N)C(N)=O)nc1C(=O)NC(C(=O)NC(C)C(O)C(C)C(=O)NC(C(=O)NCCc1nc(-c2nc(C(=O)NCCC[S+](C)C)cs2)cs1)C(C)O)C(O[C@@H]1O[C@@H](CO)[C@@H](O)[C@H](O)[C@@H]1O[C@H]1O[C@H](CO)[C@@H](O)[C@H](OC(N)=O)[C@@H]1O)c1cnc[nH]1 (stereo partly specified) | 1.34% and -24.5% |
| O=c1[nH]c(=O)n(C2OC(CO)C(O)C2O)cc1F (stereo unspecified) | -4.31% |
| O=P(O)(NCCCl)NCCCl | -19.3% |
| CC1(C)C(C(=O)Nc2ccc(S(=O)(=O)c3ccc(NC(=O)C4C(C)(C)C4(C)C)cc3)cc2)C1(C)C | -16.8% |
| CCC1(O)C(=O)OCc2c1cc1n(c2=O)Cc2cc3ccccc3nc2-1 (stereo unspecified) | 19% and 21% |
| NC(Cc1ccc(N(CCCl)CCCl)cc1)C(=O)O (stereo unspecified) | -23.8% |
| COc1cc([C@@H]2c3cc4c(cc3[C@H](O)[C@H]3COC(=O)[C@H]23)OCO4)cc(OC)c1O | 23.7% and 7.38% |
| COc1cc(C2c3cc4c(cc3C(O)C3COC(=O)C23)OCO4)cc(OC)c1OC (stereo unspecified) | 48.6% |
